IL1B secr inh – blocks inflammasome-driven IL-1 beta release. 4.7% of 360,000 active. THP-1 LPS/ATP IL-1B secretion, AlphaLISA, 16 h; stronger effect = lower value. activity change, % at 57.5 µM. AID 743279; in the data active = activity change below about -50%; inconclusive = mostly about -30% to -49%
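THP-1 cells pretreated 1 hr with compounds (up to 57.5 uM final), then stimulated with LPS (250 ng/mL final) plus ATP (1.25 mM final); secreted IL-1B measured by AlphaLISA after 16 hr, decreased signal indicating inhibition.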
TDP1 cell noCPT – qHTS for Inhibitors of human tyrosyl-DNA phosphodiesterase 1 (TDP1): qHTS in cells in absence of CPT; DT40 Tdp1-/- hTDP1 cells, no CPT, ATP luminescence, 48 h; Potency, µM (titrated, usually from 46.2 µM), for inactives: at the highest dose activity change, negative = growth inhibition, usual class: inhibitors; 15% of 420,000 active; note: potency is the fitted concentration of half-maximal effect; nearly all actives have a fitted effect of over 55% in size
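Stably hTDP1-transfected Tdp1-null chicken DT40 cells were treated with library compounds minus camptothecin and grown for at least 48 hr at 37 °C, after which cellular ATP was quantified by luminescence.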
DT40 TDP1 CPT – DT40-hTDP1 cell growth loss with CPT; chicken DT40 Tdp1-/-;hTDP1 cells + 20 nM CPT, ATP luminescence, 48 h; Potency, µM (series often up to 46.2 µM), without a hit: at the top dose activity change, negative = growth inhibition, usual class: inhibitors; 12% of 420,000 active; AID 686979; note: potency is the fitted concentration of half-maximal effect; nearly all actives have a fitted effect of over 55% in size
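Chicken DT40 Tdp1-/- cells stably complemented with human TDP1 were seeded at 400 cells/well in medium containing 20 nM camptothecin, exposed to pin-transferred compounds, and grown at 37 °C for at least 48 hr. Viability was read as ATP luminescence.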
12-LOX inh – ALOX12 (human) lipoxygenase inhibition. P18054. purified 12hLO, xylenol orange hydroperoxide absorbance. Potency, µM (series often up to 108 µM), inactives show at the top dose activity change, negative = inhibition, most hits filed as inhibitors. 1.1% of 580,000 active. AID 1671190; note: potency is the fitted concentration of half-maximal effect
Target sequence (P18054 whole entry, looked up): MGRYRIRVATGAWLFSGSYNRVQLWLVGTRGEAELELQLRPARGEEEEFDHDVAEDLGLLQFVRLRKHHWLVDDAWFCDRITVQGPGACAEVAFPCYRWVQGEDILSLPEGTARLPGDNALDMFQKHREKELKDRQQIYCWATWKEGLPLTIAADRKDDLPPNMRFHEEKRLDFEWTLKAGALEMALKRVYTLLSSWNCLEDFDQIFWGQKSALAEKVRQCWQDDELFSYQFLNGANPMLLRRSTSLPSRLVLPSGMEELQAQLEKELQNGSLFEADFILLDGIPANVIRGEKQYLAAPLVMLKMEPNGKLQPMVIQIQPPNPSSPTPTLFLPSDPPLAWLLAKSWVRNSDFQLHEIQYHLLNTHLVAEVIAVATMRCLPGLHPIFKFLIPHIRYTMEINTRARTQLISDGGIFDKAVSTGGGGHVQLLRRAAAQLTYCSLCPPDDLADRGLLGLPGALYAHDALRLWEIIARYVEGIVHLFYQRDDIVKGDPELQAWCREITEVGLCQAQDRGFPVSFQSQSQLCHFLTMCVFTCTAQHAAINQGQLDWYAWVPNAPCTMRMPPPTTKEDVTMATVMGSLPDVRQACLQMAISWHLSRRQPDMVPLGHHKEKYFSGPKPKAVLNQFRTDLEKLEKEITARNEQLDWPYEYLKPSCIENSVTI
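Purified human 12hLO at 150 nM in 25 mM Hepes, 0.01% Triton X-100, pH 7.0, preincubated 15 min at room temperature with compound. Reaction started with 40 uM arachidonic acid, 30 min at room temperature. Hydroperoxide measured by Fe-xylenol orange, 573/405 nm absorbance ratio.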
HT1080NT lethal – kills 2HG-producing HT-1080-NT fibrosarcoma cells; HT-1080-NT fibrosarcoma viability, CellTiter-Glo ATP luminescence, 48 h; Potency, µM (series often up to 46.1 µM), inactives show top-dose activity, negative = less viability, hits mostly cytotoxic; 1.6% of 360,000 active; AID 686970;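 note: NT is the 2HG producing partner of a matched IDH1 knockdown line; potency is the fitted concentration of half-maximal effect; 0% = DMSO-treated cells and -100% = media-only wells without cells; nearly all actives have a fitted effect of over 55% in size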
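750 cells/well, RPMI + 5% FBS; 2 h settle, compound pin-transfer, 48 h at 37 degrees C. CellTiter-Glo 10 min RT, luminescence. Normalized to DMSO and media-only wells.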
HT1080 IDH1KD tx – kills HT-1080 cells with IDH1 knockdown. 2% of 360,000 active. HT-1080 IDH1 knockdown viability, ATP luminescence, 48 h. Potency, µM (doses to about 46.1 µM), inactives show at the highest dose activity, negative = toxicity, usual class: cytotoxic;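 note: potency is the fitted concentration of half-maximal effect; 0% = DMSO wells and -100% = cell-free medium wells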
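Assay cells: HT-1080 with IDH1 knockdown, 750 per well, RPMI/5% FBS. Exposure: 48 h at 37 °C following 2 h pre-incubation. Read: CellTiter-Glo luminescence; fitted concentration-response, curve class assigned.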
Active calls of the source: *; i = inactive; u = inconclusive; x = not tested or not shown; [ ] = another dose, or the depositor's remark. Shown is part of a subset that was picked to be rich in hits. Unless noted, calls come from the whole dose curve; as a rule, active = well fitted curve in the direction sought with a large enough effect; inconclusive = small, poorly fitted or top-dose-only effect, or another doubt; inactive = no such curve, though single readings can be large; an effect the other way counts as inactive or inconclusive. Unless noted, % is set by controls: 0 for no effect and ±100 for the full control effect.

SMILES	IL1B secr inh	TDP1 cell noCPT	DT40 TDP1 CPT	12-LOX inh	HT1080NT lethal	HT1080 IDH1KD tx
O=C(Nc1cccc(-n2cnnn2)c1)C1CCCN(Cc2cccc(C(F)(F)F)c2)C1 (stereo not given)	i	18.4µM*	13µM*	x	-7.9%	0.0%
Cc1nc(C2CCCN(C(=O)CCC(C)C)C2)cc(N2CCCC2)n1 (stereo not given)	x	x	x	17.9%	x	x
COc1cccc(C(=O)NC(=S)Nc2ccccc2N2CCCCC2)c1	13.7	u	u	39.8µM*	-10.7%	-0.4%
CCOc1cccc(CN2C[C@@H](CO)[C@H](C3CCN(C(C)=O)CC3)C2)c1	x	x	x	64.5%	x	x
Cc1cccc2cc(CN(CCCO)C(=O)Nc3cccc(Cl)c3)c(=O)[nH]c12	-24.6	20.6µM*	23.1µM*	296.0%	-18.8%	-29.8%
COc1ccc(C2=NN(C(C#N)c3ccc(OC)c(OC)c3)C(c3ccccc3)C2)cc1 (stereo not given)	-22.1	20.6µM*	u	u	-25.1%	-15.1%
CCNC(=S)N=Nc1c(O)[nH]c2ccc(C(C)C)cc12	-14.8	5.17µM*	5.17µM*	11.3%	2.0%	-21.2%
Nc1c(C(=O)NCCc2ccccc2)sc2nc(N3CCOCC3)c3c(c12)CCCC3	u	23.1µM*	16.4µM*	-21.6%	-20.1%	-1.2%
CSCCC(=O)NCCc1cccs1	x	x	x	-2.8%	x	x
O=C(COC(=O)c1cc(-c2ccccc2)nc2ccccc12)c1ccc(Br)cc1	x	u	u	-24.4%	x	x
O=C(c1ccc(Cl)cc1)c1cc([N+](=O)[O-])ccc1N1CCOCC1	45.0	0.82µM*	0.731µM*	-13.0%	1.46µM*	1.16µM*
COc1ccc(-n2cnc(N)c2C(=O)c2cccc([N+](=O)[O-])c2)cc1	-3.0	u	16.4µM*	-8.5%	u	u
O=C1c2cccc(NCCCNCCO)c2C(=O)c2cccc(NCCCNCCO)c21	-103.2*	5.8µM*	5.8µM*	5.9%	u	16.4µM*
CCCN1C(=O)c2ccccc2NC1c1ccc(OC)c(COc2ccc([N+](=O)[O-])c(C)c2)c1 (stereo not given)	x	17.8µM*	u	x	x	x
COc1ccc(-c2nc(NCCCN3CCCCC3C)c3ccccc3n2)cc1 (stereo not given)	x	x	x	1.3%	x	x
C/C(=N\NC(=O)c1ccc(CN(C)S(=O)(=O)c2ccc(C)cc2)cc1)c1ccc(OC(F)F)cc1	31.5	1.46µM*	u	14.0%	-18.4%	-29.4%
CCCO/N=C1/C(=O)N(c2ccccc2)c2ccccc21	u	23.1µM*	13µM*	9.3%	-4.1%	-4.9%
CCC(C)(C)NC(=O)c1ccc(C(=O)O)cc1	x	x	x	-4.5%	x	x
CC1(C)N=C(N)N=C(N)N1c1ccc(OCC(=O)N2CCOCC2)c(Cl)c1	2.1	0.366µM*	0.411µM*	-25.1%	0.517µM*	0.13µM*
COc1ccc(-c2nc(-c3ccc(F)cc3)cs2)cc1	x	x	x	-26.1%	x	x
N#CC1=C(N)Oc2c(ccc3ccccc23)C1c1ccc2c(c1)OCO2 (stereo not given)	x	x	x	1.0%	x	x
COc1ccc(C2Nc3ccccc3C(=O)N2Cc2ccco2)cc1COc1ccc([N+](=O)[O-])cc1 (stereo not given)	u	23.1µM*	u	u	6.8%	8.1%
O=C(NCCc1ccccc1)C1CCN(C(=O)N2CCOc3ccccc32)CC1	18.7	u	-20.7%	-2.6%	8.7%	2.6%
O=C(c1ccc2c(c1)CCN2S(=O)(=O)c1ccccc1)N1CCN(c2cccc(Cl)c2)CC1	x	u	u	-7.9%	x	x
Cc1ccc(C)c(C(=O)C(C)Oc2ccc(C#N)cc2)c1 (stereo not given)	x	x	x	-29.1%	x	x
SMILES	IL1B secr inh	TDP1 cell noCPT	DT40 TDP1 CPT	12-LOX inh	HT1080NT lethal	HT1080 IDH1KD tx
CSc1nn(Cc2cccc(Cl)c2)c(N(C(C)=O)C(C)=O)c1S(=O)(=O)c1ccccc1	x	20.6µM*	u	-18.2%	x	x
CC(C)(C)c1nc(NCCN2CCOCC2)c2nnn(Cc3ccccc3Cl)c2n1	-8.6	10µM*	10µM*	-6.0%	11.7%	9.1%
C=CS(=O)(=O)N(Cc1ccc(Cl)c(Cl)c1)C[C@@H](O)CO	-103.8*	20.6µM*	20.6µM*	x	u	u
CCOC(=O)c1sc(SC)c2c1CCC/C2=N/OC	12.4	-1.1%	3.6%	-1.3%	-0.2%	2.7%
CN(C)C(CNC(=O)c1cccc(S(=O)(=O)N2CCN(c3ccccc3)CC2)c1)c1ccccc1 (stereo not given)	-26.7	u	u	3.0%	-16.1%	-3.5%
CCOC(=O)c1c(NC(=O)COC(=O)CNC(=O)c2ccco2)sc(C)c1C	-6.2	u	5.8µM*	36.0%	-3.0%	-10.3%
COc1ccccc1Cc1c(-c2ccc(C)cc2)nc2c(C)cc(Br)cn12	41.6	20.6µM*	20.6µM*	u	u	u
COc1ccc(-n2nnnc2C(c2ccccc2OC(F)(F)F)N2CCN(C/C=C/c3ccccc3)CC2)cc1 (stereo not given)	-10.1	16.4µM*	23.1µM*	0.2%	-21.3%	-20.3%
CC(=O)Nc1ccc(OCC(=O)NCc2ccccc2)cc1	-18.9	-0.6%	23.2%	10.6%	9.4%	-2.7%
COCCNC(=O)COC(=O)c1cc(-c2ccc(F)cc2)nc2ccccc12	x	x	x	16.5%	x	x
Cc1ccc(CSCc2nc3ccccc3[nH]2)cc1	-98.5*	20.6µM*	29.1µM*	4.5%	-0.9%	u
COc1ccc(CN2C(=O)C(C)Nc3ncnc(N4CCc5ccccc5C4)c32)cc1 (stereo not given)	47.9	4.61µM*	4.61µM*	-17.9%	2.06µM*	2.31µM*
O=C(Nc1ccc(Br)cc1F)c1cc(S(=O)(=O)NC2CCCCC2)ccc1F	x	20.6µM*	23.1µM*	-29.5%	x	x
CCN(CC)CCCNC(=O)C1CCN(c2ncnc3nc[nH]c23)CC1	x	x	x	-5.6%	x	x
COc1ccc(NS(=O)(=O)c2ccc(-n3cnnn3)cc2)cc1OC	17.0	9.2µM*	16.4µM*	-6.6%	u	-15.8%
CCOC(=O)c1cccc(Nc2cc(C)nc(C)n2)c1	x	16.4µM*	u	-22.8%	x	x
COCC(C)NC(=O)Cc1n[nH]c(=O)c2ccccc12 (stereo not given)	x	x	x	6.6%	x	x
